Results: PubChem BioAssay (NCATS)
Unmarked numbers belong to inactive results. Records with an inconclusive call do not appear. Where a call stands in place of a potency, no number is given. Calls of active or inactive are those of the source. Calls come from the whole dose curve; as a rule, active = well fitted curve in the direction sought with a large enough effect; inconclusive = small, poorly fitted or top-dose-only effect, or another doubt; inactive = no such curve, though single readings can be large; an effect the other way counts as inactive or inconclusive.

Key:
[1] = Cellular Toxicity (caspase-3) Mesangial (AID 660); conditions: mesangial cells, normalized: DMSO 0%, 100 µM tamoxifen 100%; at 91.7 µM (top of the series);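 note: combined caspase 3 and 7 activity read by Caspase-Glo luminescence; cells exposed to compound for 16 h before the caspase read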
How it was run: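 Mesangial cells, 1000/well, 5 h settle at 37 °C; compound 16 h, 37 °C; Caspase-Glo 3/7 reagent 20 min RT; luminescence. Norm.: DMSO = 0%, tamoxifen 100 uM = 100%. AC50, Hill fit.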

[2] = Cellular Toxicity (caspase-3) SK-N-SH (AID 661)
How it was run: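 Human neuroblastoma SK-N-SH, 1500 cells/well, 5 hr pre-incubation, then compound 16 hr, 37 °C. Caspase-Glo 3/7 reagent, 1 hr RT, luminescence. Norm. to DMSO/10 uM staurosporine; Hill-fit AC50.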

[3] = Cellular Toxicity (caspase-3) H-4-II-E (AID 663); conditions: H-4-II-E rat hepatoma, scaled: DMSO 0%, 100 µM tamoxifen 100%; at 92.2 µM (top of the series);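 note: cells exposed to compound for 16 hr before readout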
How it was run: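 Luminescence from caspase-cleaved aminoluciferin substrate, read 20 min after reagent addition, reports caspase 3/7 activation in rat H-4-II-E cells after 16 hr compound exposure. Normalized to DMSO (basal) and 100 uM tamoxifen (100%); AC50 from Hill fits.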

[4] = Cellular Toxicity (caspase-3) Hek293 (AID 664); conditions: HEK293 caspase-3 activation, DMSO = 0%, 100 µM tamoxifen = 100%; at 92.2 µM (top of the series);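 note: cells exposed to compound for 16 h at 37 °C before readout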
How it was run: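 Cells plated, 5 hr at 37 °C; compounds added; 16 hr at 37 °C; Caspase-Glo 3/7 reagent, 20 min RT; luminescence read. Activation expressed relative to DMSO and 100 uM tamoxifen, AC50 by Hill model.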

[5] = Cellular Toxicity (caspase-3) N2a (AID 665);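 note: compound exposure lasted 16 h at 37 °C before readout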
How it was run: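 N2a cells, 1500/well, 5 h settle at 37 °C; cpd 16 h, 37 °C; Caspase-Glo 3/7, 1 h RT; luminescence. Norm: DMSO = 0, 10 uM staurosporine = 100%. AC50, Hill fit.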

[6] = Cellular Toxicity (caspase-3) Renal Proximal Tubule (AID 667); conditions: Potency: caspase-3 activation;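 note: cells exposed to compound for 16 hours at 37 °C before detection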
How it was run: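 In qHTS format, rat primary proximal tubule cells seeded at 1000 per well are exposed to compounds for 16 hours at 37 °C. An increase in Caspase-Glo 3/7 luminescence indicates caspase activation.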

[7] = target: Cytochrome P450 3A4 (Homo sapiens) (UniProt P08684); experiment: qHTS Assay for Inhibitors and Substrates of Cytochrome P450 3A4 (AID 884); note: nearly all actives have a fitted effect of over 50% in size; note: potency is the fitted concentration of half-maximal effect
How it was run: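 20 nM human CYP3A4 with 25 uM Luciferin-PPXE (at KM) in 200 mM KPO4, preincubated 10 min with compound; NADPH regeneration started a 60 min RT reaction. Luciferin detected by luminescence, normalized to 57 uM ketoconazole as full inhibition.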

[8] = Cell Viability - LYMP2-001 (AID 921);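 note: cells exposed to compound for 24 h at 37 °C; nearly all actives have a fitted effect of over 70% in size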
How it was run: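 qHTS, 1536-well; lymphoblastoid cells, 24 hr compound, 37 C; ATP by CellTiter-Glo, 30 min RT; luminescence; Hill-fit AC50.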

[9] = target: Cytochrome P450 3A4 (Homo sapiens) (UniProt P08684); experiment: qHTS Assay for Activators of Cytochrome P450 3A4 (AID 885); note: nearly all actives have a fitted effect of over 65% in size
How it was run: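 20nM CYP3A4 + 25uM Luciferin-PPXE (=KM), 200mM KPO4; cpd 10 min RT; NADPH regen, 60 min RT; stop w/ detection buffer, 20 min; luminescence. Normalized to 57 uM ketoconazole.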

[10] = Cellular Toxicity (caspase-3) NIH 3T3 (AID 666)
How it was run: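 Luminescence from aminoluciferin released by caspase-3/7 cleavage of a peptide substrate served as read-out. Mouse fibroblast NIH 3T3 cells were exposed to compounds over a concentration range for 16 hours, and AC50 values came from standard Hill modelling.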

Cytochrome P450 3A4 (Homo sapiens), sequence (P08684 whole entry, looked up): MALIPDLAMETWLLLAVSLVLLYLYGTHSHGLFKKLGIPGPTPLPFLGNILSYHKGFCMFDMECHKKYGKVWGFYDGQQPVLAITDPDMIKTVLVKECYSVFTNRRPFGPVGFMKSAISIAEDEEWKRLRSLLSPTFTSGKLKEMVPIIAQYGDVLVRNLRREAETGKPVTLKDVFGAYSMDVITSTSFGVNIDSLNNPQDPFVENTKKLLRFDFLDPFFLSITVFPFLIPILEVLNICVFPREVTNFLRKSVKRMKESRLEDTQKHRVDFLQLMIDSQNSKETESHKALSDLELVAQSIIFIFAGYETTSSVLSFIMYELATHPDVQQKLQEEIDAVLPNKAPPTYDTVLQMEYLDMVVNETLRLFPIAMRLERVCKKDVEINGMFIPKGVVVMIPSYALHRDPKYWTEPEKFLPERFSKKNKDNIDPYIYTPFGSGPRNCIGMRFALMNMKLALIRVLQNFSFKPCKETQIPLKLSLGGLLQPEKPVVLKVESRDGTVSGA

Row | Compound | caspase-3 activation [1] [%] | outcome [2] | caspase-3 activation [3] [%] | caspase-3 activation [4] [%] | outcome [5] | Potency [6] | Potency [7] | Potency [8] | outcome [9] | outcome [10]
1 | O=[N+]([O-])c1cccc(Cl)c1 | -0.653 | inactive | 0.41 | -2.38 | inactive | inactive | inactive | inactive |  | 
2 | O=Cc1ccc(Cl)cc1 | 0.65 | inactive | 0.113 | 2 | inactive | inactive |  | inactive |  | 
3 | Cc1cc(C2(c3cc(C)c(O)cc3C)OS(=O)(=O)c3ccccc32)c(C)cc1O | -0.0933 | inactive | 2.61 | 4.58 | inactive | inactive |  | inactive | inactive | 
4 | Cc1ccc2ncccc2c1 | 0.979 | inactive | 0.47 | 0.475 | inactive |  | inactive | inactive |  | inactive
5 | CC(C=O)Cc1ccc(C(C)(C)C)cc1 (stereo not drawn) | 0.925 | inactive | 0.297 | -0.395 | inactive |  |  | inactive |  | 
6 | CCC=O | -0.374 | inactive | 0.94 | 1.43 | inactive | inactive | inactive |  |  | 
7 | CC/C=C/C#N | -0.969 | inactive | 0.211 | 1.85 | inactive |  | inactive | inactive |  | inactive
8 | CC(=O)Nc1ccccc1C | 2.04 | inactive | 1.63 | 3.57 | inactive | inactive | inactive | inactive |  | 
9 | CCCC=O | -0.494 | inactive | -1.37 | -2.73 | inactive | inactive |  | inactive |  | 
10 | NCCCCCCN | 0.654 | inactive | 1.31 | -1.45 | inactive | inactive | inactive | inactive |  | 
11 | Nc1nc(-c2ccccc2)cs1 | 0.48 | inactive | 0.301 | 0.507 | inactive | inactive | 20 µM (active) | inactive | inactive | 
12 | CCCCCCCCN | -0.125 | inactive | 0.977 | 0.408 | inactive | inactive | inactive | inactive |  | 
13 | Cc1ccc2nc(-c3ccc(N)cc3)sc2c1S(=O)(=O)O | -3.9 | inactive | -4.87 | -8.94 | inactive | inactive |  | inactive | inactive | 
14 | Cc1ccccc1C=O | -0.421 | inactive | 0.931 | 1.08 | inactive | inactive | inactive | inactive |  | 
15 | Cc1ccc(C)c(O)c1 | 0.131 | inactive | 0.256 | 0.519 | inactive | inactive | inactive | inactive |  | 
16 | CC(C)(O)C(=O)O | -0.246 | inactive | -0.178 | 0.779 | inactive | inactive | inactive | inactive |  | 
17 | CCCCC(CC)C(=O)O (stereo not drawn) | 0.178 | inactive | -0.144 | 2.49 | inactive |  | inactive | inactive |  | inactive
18 | CC(=O)c1ccccc1[N+](=O)[O-] | -0.0773 | inactive | 0.797 | 1.17 | inactive | inactive | inactive | inactive |  | 
19 | Cc1ccc(S(=O)(=O)NC2CCCCC2)cc1 | 0.471 | inactive | -0.0757 | 2.22 | inactive |  |  | inactive | inactive | inactive
